D1 allo mod = D1 CRE-luciferase signal change, two-sided – cell-based, HEK293 D1, dopamine EC30, D1 allosteric modulator project, primary screen | D(1A) dopamine receptor (Homo sapiens), P21728 | dopamine EC30 potentiation; actives deviate in either direction | B-score at 10 µM | 5.9% of 58,000 active;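 active = luminescence count or its row- and column-corrected plate score outside the 99.7% band of the plate's sample wells, on either side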
BAP1 inh = inhibitors of BAP1 deubiquitinase, primary screen, biochemical, Ub-AMC fluorescence, kinetic; Ubiquitin carboxyl-terminal hydrolase BAP1 (Homo sapiens), Q92560; recombinant BAP1, Ub-AMC hydrolysis fluorescence kinetic; hits give low values; calls only at 20 µM; 0.48% of 72,000 active; AID 436, 2006;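 active = activity remaining at or below 50% of control, provided the compound also passes the data quality filters; inactive = the rest, including low values that fail the filters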
Target sequence (Q92560 whole entry, looked up): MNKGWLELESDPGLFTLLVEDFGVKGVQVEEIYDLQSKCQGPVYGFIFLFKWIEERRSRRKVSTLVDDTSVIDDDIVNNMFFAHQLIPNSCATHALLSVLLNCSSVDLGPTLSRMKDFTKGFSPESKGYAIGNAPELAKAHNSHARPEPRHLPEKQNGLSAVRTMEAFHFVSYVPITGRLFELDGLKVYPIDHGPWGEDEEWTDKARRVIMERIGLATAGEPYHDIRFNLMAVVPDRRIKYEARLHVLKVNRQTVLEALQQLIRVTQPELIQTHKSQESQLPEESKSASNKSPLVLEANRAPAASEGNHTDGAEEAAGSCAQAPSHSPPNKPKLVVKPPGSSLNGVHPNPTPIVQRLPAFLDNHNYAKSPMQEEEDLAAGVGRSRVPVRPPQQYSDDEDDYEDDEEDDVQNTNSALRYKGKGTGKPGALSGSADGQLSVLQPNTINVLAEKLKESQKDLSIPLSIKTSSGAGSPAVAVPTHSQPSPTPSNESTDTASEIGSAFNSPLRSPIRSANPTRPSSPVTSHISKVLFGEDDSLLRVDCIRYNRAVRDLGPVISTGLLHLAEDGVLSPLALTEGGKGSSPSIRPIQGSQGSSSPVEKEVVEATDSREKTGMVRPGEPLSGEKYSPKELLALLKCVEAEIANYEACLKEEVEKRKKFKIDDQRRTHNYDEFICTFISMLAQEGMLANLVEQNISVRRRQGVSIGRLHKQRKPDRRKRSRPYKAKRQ
hDAT+cocaine = changed hDAT dopamine uptake under cocaine IC80, either direction, primary screen, cocaine antagonist project, cell-based, LLC-PK1 hDAT, [14C]-dopamine uptake, MLSMR; Sodium-dependent dopamine transporter (Homo sapiens), Q01959; LLC-PK1 hDAT cells, [14C]-dopamine uptake with cocaine IC80; actives deviate in either direction; B-score at 10 µM; 1.3% of 110,000 active;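 active = Z score or B-score, a plate-position-corrected score, falls beyond the plate's 99.7% confidence bounds, in either direction; inactive = both scores lie inside the 99.7% bounds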
BAP1 inh conf = BAP1 deubiquitinase inhibitors, hit retest, confirmation, orthogonal assay, biochemical, Ub-ethyl ester substrate, HPLC readout | shares compounds with BAP1 inh | purified BAP1, Ub-ethyl ester hydrolysis; hits give low values | % of control activity, % at 20 µM | 8% of 310 active | AID 753, 2007;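 active = percent of control activity at or below 60%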
Calls only; – = inactive; ? = inconclusive; · = not tested or not shown; + = active, no number. The full list was thinned out, with hits kept by preference.

SMILES	D1 allo mod	BAP1 inh	hDAT+cocaine	BAP1 inh conf
CCc1nnc(NC(=O)Nc2ccccc2OC)s1	–	–	–	·
CCOC(=O)C1CCN(Cc2cnc(Oc3ccc(OC)cc3)s2)CC1	·	·	–	·
N#Cc1c(NC(=O)c2cnn3c2NC(c2cccs2)CC3C(F)(F)F)sc2c1CCCC2 (centres undefined)	·	–	·	·
CCSc1sccc1C1C(C#N)=C(N)N(c2cccnc2)C2=C1C(=O)CCC2 (centres undefined)	–	+	–	–
O=C(Oc1ccc(-c2cnc3ccccc3n2)cc1)c1ccc(Br)cc1	·	–	·	·
CC1CCN(S(=O)(=O)c2ccc(NC(=O)Cn3nnc(-c4ccccc4F)n3)cc2)CC1	–	+	–	–
CC(=O)N1CCc2cc(C(=O)CN3CCC(C)CC3)ccc21	–	–	–	·
Cc1cc(NCCCN2CCOCC2)n2ncc(-c3ccc(Cl)cc3)c2n1	–	–	–	·
Cc1noc(C)c1CSc1nnc(-c2c[nH]c3ccccc23)n1-c1ccc(Cl)cc1	·	–	–	·
Cc1onc(-c2ccccc2Cl)c1C(=O)Nc1c2c(nn1-c1ccc([N+](=O)[O-])cc1)CSC2	·	–	·	·
O=C1C(Cl)=C(N2CCN(c3ccccc3)CC2)C(=O)N1c1cccc(Cl)c1	·	–	·	·
CCOc1cc(S(=O)(=O)N2CCC(Cc3ccccc3)CC2)c(OCC)cc1-n1cnnn1	–	+	–	–
Cc1ccccc1-c1nnc(NC(=O)c2cc3ccccc3oc2=O)s1	·	·	–	·
O=c1[nH]c2ccc(Cl)cc2c(-c2ccccc2)c1N1CCOCC1	·	–	–	·
Cc1cc(I)ccc1NC(=O)c1cccc(CSc2nncn2C)c1	·	–	·	·
COc1ccc(C(=O)CSc2nnnn2Cc2ccccc2)cc1	–	–	–	·
Cc1cc(C)n(CC2CC(=O)N(c3ccc(C)c(Cl)c3)C2=O)n1 (centres undefined)	·	–	·	·
Cc1ccc(-c2cc(C(=O)Nc3cc(C)ccc3C)[nH]n2)c(O)c1	–	–	–	·
COC(=O)C1=C(C)N(C)C(C)=C(C(=O)OC)C1c1cc(Br)ccc1OC	·	–	·	·
CC(C)CC(C(=O)Nc1ccccc1C(F)(F)F)N1C(=O)c2ccccc2C1=O (centres undefined)	·	–	·	·
COc1ccc(S(=O)(=O)Nc2ccccc2C(=O)NCc2ccco2)cc1	–	+	–	–
CCCCN(C)Cc1c(O)ccc2c3c(c(=O)oc12)CCC3	·	–	·	·
O=c1[nH]c2ccc(Cl)cc2c(-c2ccccc2)c1N1CCN(c2ccccn2)CC1	–	+	–	–
O=C(CCc1n[nH]c(=O)[nH]c1=O)N1CCOCC1	–	–	–	·
CCCn1c(=O)c(C(=O)NCc2ccccn2)c(O)c2ccccc21	–	–	–	·
SMILES	D1 allo mod	BAP1 inh	hDAT+cocaine	BAP1 inh conf
Cc1ccc(NC(=O)c2cccc(C(=O)Nc3ccc(C)cc3[N+](=O)[O-])n2)c([N+](=O)[O-])c1	·	–	·	·
O=C(CN1C(=O)c2ccccc2C1=O)N1CCCCC1	·	–	–	·
CCOC(=O)c1ccc(NC(=O)CSc2nc(C)cc(=O)[nH]2)cc1	–	+	–	?
O=c1oc(-c2cc3ccccc3o2)nc2sc3c(c12)CCCC3	–	+	–	–
CCOC(=O)c1c(C)oc2c1cc(O)c1ccccc12	–	+	–	–
Cc1cccc(C)c1NC(=O)CSc1nnc(-c2ccoc2C)n1CCc1ccccc1	–	–	–	·
COc1nc2c(C)cccc2cc1-c1noc(-c2ccco2)n1	–	+	–	–
Cc1cc2c(cc1C)NC(c1cccc(C(F)(F)F)c1)C1=C(CC(C)(C)CC1=O)N2 (centres undefined)	·	–	·	·
CCCCCOC(=O)C1=C(C)N(C)C(=O)NC1c1ccccc1Cl (centres undefined)	·	–	·	·
CCOC(=O)c1oc2ccccc2c1NC(=O)COc1ccc(F)cc1	·	+	·	–
Cc1ccc(-c2nc(C#N)c(NCc3cccc4c3OCO4)o2)cc1	–	–	–	·
Cc1cccc(C)c1NC(=O)Cn1nnc(-c2ccc(N3CCOCC3)cc2)n1	–	+	–	–
COc1ccc2nc(NC(=O)Cc3ccc(Cl)cc3)sc2c1	·	–	·	·
COc1ccc(OC)c(NC(=O)c2cc(-c3ccc(C)cc3O)n[nH]2)c1	–	+	–	–
COCC(=O)N(C)C1(c2nnnn2CCOC(=O)Nc2cccc3ccccc23)CCCC1	–	+	–	–
CCOc1cc(S(=O)(=O)N2CC=C(c3ccc(F)cc3)CC2)c(OCC)cc1-n1cnnn1	–	–	–	·
COC(=O)c1ccc(NC(=O)CSc2nnc(COc3ccc4c(c3)CCCC4)o2)cc1	–	+	–	–
Cn1c(NC(=O)c2ccccc2)cc(=O)n(C)c1=O	–	–	–	·
COc1cc(NS(=O)(=O)c2ccc(NC(=O)c3ccccc3OC)cc2)nc(OC)n1	·	–	·	·
CCOc1ccc(C=Nc2ccc(Br)cc2)cc1	·	–	·	·
CC1CCN(c2nc(-c3ccc(F)cc3)cc(C(F)(F)F)n2)CC1	·	·	–	·
Cc1ccc(C)c(N2CCN(C(=O)CCCn3c(=S)[nH]c4cc5c(cc4c3=O)OCO5)CC2)c1	–	+	–	–
CC1(C)C(c2ccccc2)=NC(c2ccc(F)cc2)N1O (centres undefined)	–	–	–	·
Cc1ccc(-n2nc3cc(C)c(NC(=O)c4ccco4)cc3n2)cc1	·	–	·	·
CC(=O)c1cccc(NC(=O)c2ccccc2Br)c1	·	–	·	·
SMILES	D1 allo mod	BAP1 inh	hDAT+cocaine	BAP1 inh conf
CCSc1nc(N)c2c(C)c(C)sc2n1	·	·	–	·
COc1ccc(C(=O)Nc2ccc(C(=O)OCC(C)C)cc2)cc1	·	–	·	·
O=C(NCC1CCCO1)c1c(O)c2ccccc2[nH]c1=O (centres undefined)	–	+	–	–
O=C(Nc1ccccc1[N+](=O)[O-])c1cccc(S(=O)(=O)N2CCc3ccccc32)c1	·	–	·	·
CNS(=O)(=O)c1ccc(OC)c(-c2nnc3c4ccccc4c(C)nn23)c1	·	·	–	·
O=C(NCCN1CCC(Cc2ccccc2)CC1)C1CCCN(S(=O)(=O)c2cnc[nH]2)C1 (centres undefined)	–	–	·	·
CCOC(=O)c1c(NC(=O)c2ccc(-n3cnnn3)cc2)sc2c1CCCC2	–	+	·	–
CCCn1c2c(c(O)c(C(=O)Nc3ncccc3C)c1=O)CCCC2	·	+	–	–
CCOC(=O)c1c(C)nc2sc(C(=O)Nc3ccc(OC)cc3)c(N)c2c1-c1ccc(OC)cc1	·	·	–	·
Cn1c(-c2c(N)n(C3CCCC3)c3nc4ccccc4nc23)nc2ccccc21	–	+	–	–
CCOC(=O)N1CCN(c2ncnc3c2cnn3-c2ccc(OC)cc2)CC1	·	–	·	–
COC(=O)c1c(NC(=O)c2ccc(C)o2)sc2c1CCCCC2	–	·	–	·
